From PubChem BioAssay AID1159580 (chemical genetic matrix, 2015)
About 2,000 (36%) of roughly 5,500 compounds were called active. Not shown: some 18% with an inconclusive outcome. Some of the results follow. A number with no mark means an inactive call. Cut-off read from the data, not from the text of the source: active = normalized growth mostly below about 0.91 (no sharp cut-off); inconclusive = no clear call, values can overlap the other calls; inactive = mostly above about 0.92.

Test: chemical genetic growth profiling, strain panel (AID 1159580);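 note: tested at 20 µM; growth read once vehicle control cultures reached saturation at 30 °C; 1 = growth at the plate median or of vehicle wells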
Details: S. cerevisiae deletion strains, growth OD

## Nc1nccs1
Locus YAL021C, strain ccr4, stronger effect = lower value
  normalized growth: 0.994
Locus YAL026C, strain drs2, stronger effect = lower value
  normalized growth: 0.993
Locus YAL030W, strain snc1, stronger effect = lower value
  normalized growth: 0.995
Locus YBL061C, strain skt5, stronger effect = lower value
  normalized growth: 0.995
Locus YBR009C, strain hhf1, stronger effect = lower value
  normalized growth: 0.987
Locus YBR021W, strain FUR4, stronger effect = lower value
  normalized growth: 1.03
Locus YBR023C, strain chs3, stronger effect = lower value
  normalized growth: 0.991
Locus YBR171W, strain sec66, stronger effect = lower value
  normalized growth: 0.975
Locus YBR229C, strain ROT2, stronger effect = lower value
  normalized growth: 0.949
Locus YBR231C, strain swc5, stronger effect = lower value
  normalized growth: 0.973
Locus YBR279W, strain paf1, stronger effect = lower value
  normalized growth: 1
Locus YCL011C, strain gbp2, stronger effect = lower value
  normalized growth: 1.02
Locus YCL016C, strain dcc1, stronger effect = lower value
  normalized growth: 0.989
Locus YCL029C, strain bik1, stronger effect = lower value
  normalized growth: 0.98
Locus YCL061C, strain MRC1, stronger effect = lower value
  normalized growth: 0.978
Locus YCL069W, strain vba3, stronger effect = lower value
  normalized growth: 0.988
Locus YCR088W, strain abp1, stronger effect = lower value
  normalized growth: 0.992
Locus YDL005C, strain med2, stronger effect = lower value
  normalized growth: 0.985
Locus YDL035C, strain GPR1, stronger effect = lower value
  normalized growth: 1.01
Locus YDL040C, strain nat1, stronger effect = lower value
  normalized growth: 0.986
Locus YDL074C, strain BRE1, stronger effect = lower value
  normalized growth: 0.96
Locus YDL101C, strain DUN1, stronger effect = lower value
  normalized growth: 0.974
Locus YDL134C, strain PPH21, stronger effect = lower value
  normalized growth: 0.983
Locus YDL185W, strain tfp1, stronger effect = lower value
  normalized growth: 0.984
Locus YDL192W, strain arf1, stronger effect = lower value
  normalized growth: 0.983
Locus YDR001C, strain nth1, stronger effect = lower value
  normalized growth: 1
Locus YDR069C, strain doa4, stronger effect = lower value
  normalized growth: 0.95
Locus YDR101C, strain arx1, stronger effect = lower value
  normalized growth: 0.941
Locus YDR137W, strain rgp1, stronger effect = lower value
  normalized growth: 0.998
Locus YDR159W, strain sac3, stronger effect = lower value
  normalized growth: 0.953
Locus YDR162C, strain NBP2, stronger effect = lower value
  normalized growth: 0.996
Locus YDR195W, strain ref2
  normalized growth: 0.958
Locus YDR297W, strain sur2, stronger effect = lower value
  normalized growth: 0.997
Locus YDR318W, strain mcm21, stronger effect = lower value
  normalized growth: 0.989
Locus YDR334W, strain swr1, stronger effect = lower value
  normalized growth: 0.997
Locus YDR335W, strain msn5, stronger effect = lower value
  normalized growth: 0.978
Locus YDR388W, stronger effect = lower value
  normalized growth: 0.991
Locus YDR392W, strain spt3, stronger effect = lower value
  normalized growth: 0.945
Locus YDR502C, strain sam2, stronger effect = lower value
  normalized growth: 0.983
Locus YEL003W, strain gim4, stronger effect = lower value
  normalized growth: 0.997
Locus YEL037C, strain rad23, stronger effect = lower value
  normalized growth: 0.987
Locus YEL061C, strain CIN8 (second series), stronger effect = lower value
  normalized growth: 0.991
Locus YEL061C, strain CIN8, stronger effect = lower value
  normalized growth: 0.984
Locus YER015W, strain faa2, stronger effect = lower value
  normalized growth: 0.991
Locus YER016W, strain bim1, stronger effect = lower value
  normalized growth: 1.01
Locus YER110C, stronger effect = lower value
  normalized growth: 0.986
Locus YER111C, strain swi4, stronger effect = lower value
  normalized growth: 0.986
Locus YER155C, strain BEM2 (second series), stronger effect = lower value
  normalized growth: 0.841 (active)
Locus YER155C, strain BEM2, stronger effect = lower value
  normalized growth: 1
Locus YER167W, strain BCK2, stronger effect = lower value
  normalized growth: 0.995
Locus YFR010W, strain ubp6, stronger effect = lower value
  normalized growth: 0.991
Locus YGL078C, strain dbp3, stronger effect = lower value
  normalized growth: 1.01
Locus YGL086W, strain mad1, stronger effect = lower value
  normalized growth: 0.953
Locus YGL167C, strain pmr1, stronger effect = lower value
  normalized growth: 0.981
Locus YGL173C, strain kem1, stronger effect = lower value
  normalized growth: 0.99
Locus YGL227W, strain vid30, stronger effect = lower value
  normalized growth: 0.991
Locus YGL240W, strain doc1, stronger effect = lower value
  normalized growth: 0.96
Locus YGL248W, strain PDE1, stronger effect = lower value
  normalized growth: 0.974
Locus YGL253W, strain hxk2, stronger effect = lower value
  normalized growth: 1.01
Locus YGR135W, strain pre9, stronger effect = lower value
  normalized growth: 1.06
Locus YGR229C, strain SMI1, stronger effect = lower value
  normalized growth: 1.01
Locus YGR252W, strain gcn5, stronger effect = lower value
  normalized growth: 1.09
Locus YHR013C, strain ard1, stronger effect = lower value
  normalized growth: 1.02
Locus YHR027C, strain rpn1, stronger effect = lower value
  normalized growth: 0.994
Locus YHR030C, strain SLT2, stronger effect = lower value
  normalized growth: 1
Locus YHR079C, strain IRE1 (second series), stronger effect = lower value
  normalized growth: 0.989
Locus YHR094C, strain hxt1, stronger effect = lower value
  normalized growth: 0.984
Locus YHR129C, strain ARP1, stronger effect = lower value
  normalized growth: 0.987
Locus YHR142W, strain chs7, stronger effect = lower value
  normalized growth: 1.02
Locus YHR200W, strain rpn10, stronger effect = lower value
  normalized growth: 0.984
Locus YIL066C, strain RNR3, stronger effect = lower value
  normalized growth: 0.953
Locus YIL073C, strain SPO22, stronger effect = lower value
  normalized growth: 1.04
Locus YIL125W, strain kgd1, stronger effect = lower value
  normalized growth: 0.989
Locus YIR030C, strain dcg1, stronger effect = lower value
  normalized growth: 0.988
Locus YJL092W, strain hpr5, stronger effect = lower value
  normalized growth: 0.969
Locus YJL095W, strain BCK1 (second series), stronger effect = lower value
  normalized growth: 0.998
Locus YJL095W, strain BCK1, stronger effect = lower value
  normalized growth: 0.934
Locus YJL115W, strain asf1, stronger effect = lower value
  normalized growth: 0.998
Locus YJL129C, strain trk1, stronger effect = lower value
  normalized growth: 0.978
Locus YJL134W, strain LCB3, stronger effect = lower value
  normalized growth: 0.99
Locus YJL154C, strain vps35, stronger effect = lower value
  normalized growth: 0.993
Locus YJL164C, strain tpk1, stronger effect = lower value
  normalized growth: 0.997
Locus YJL166W, strain qcr8, stronger effect = lower value
  normalized growth: 0.961
Locus YJL168C, strain set2, stronger effect = lower value
  normalized growth: 0.988
